Data published in PubChem BioAssay (NCATS).
Records with an inconclusive call do not appear. Active and inactive are the calls of the source. Calls come from the whole dose curve; as a rule, active = well fitted activation curve with a large enough effect in the main read-out, with a control signal flat (not every such curve was filed as active); inconclusive = small, poorly fitted or top-dose-only effect, or effect the other way, or a change in a side signal; inactive = flat fitted curve, though single readings scatter.

biological target: 3',5'-cyclic-AMP phosphodiesterase 4B (Homo sapiens) (UniProt Q07343); assay: qHTS Assay for Inhibitors of PDE-IV (AID 607); details: HEK293 ACTOne CNG channel cells, membrane potential fluorescence; series mostly up to 22.9 µM
Sequence (Q07343 whole entry, looked up): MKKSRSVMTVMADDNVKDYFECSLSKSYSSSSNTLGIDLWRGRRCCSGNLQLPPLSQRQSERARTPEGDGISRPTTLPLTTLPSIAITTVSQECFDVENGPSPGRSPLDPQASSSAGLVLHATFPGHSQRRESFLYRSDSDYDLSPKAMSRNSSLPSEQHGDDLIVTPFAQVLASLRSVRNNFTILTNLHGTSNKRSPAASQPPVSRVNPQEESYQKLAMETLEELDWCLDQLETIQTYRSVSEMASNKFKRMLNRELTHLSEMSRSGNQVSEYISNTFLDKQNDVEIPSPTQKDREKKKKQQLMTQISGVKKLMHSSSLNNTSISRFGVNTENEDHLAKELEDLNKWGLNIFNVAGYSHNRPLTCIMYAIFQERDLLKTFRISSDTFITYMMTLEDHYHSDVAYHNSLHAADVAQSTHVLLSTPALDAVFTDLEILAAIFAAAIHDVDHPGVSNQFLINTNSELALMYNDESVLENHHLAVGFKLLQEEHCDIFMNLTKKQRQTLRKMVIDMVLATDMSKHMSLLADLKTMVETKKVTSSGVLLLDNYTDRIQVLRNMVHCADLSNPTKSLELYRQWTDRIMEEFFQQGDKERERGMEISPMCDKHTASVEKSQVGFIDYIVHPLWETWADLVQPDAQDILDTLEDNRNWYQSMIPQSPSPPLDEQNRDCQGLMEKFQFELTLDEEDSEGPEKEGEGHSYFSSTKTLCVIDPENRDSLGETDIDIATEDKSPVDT
How it was run: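 Cell-based read-out of cAMP via a modified cyclic nucleotide-gated channel and membrane potential dye (535/590 nm) in HEK293 cells expressing PDE4 endogenously. Compounds tested up to 22.9 uM final; 100 uM RO 20-1724 reference.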

outcome, inactive:
C[C@@H](C(=O)N[C@@H](CO)Cc1ccccc1)[C@H]1C[C@]1(C)[C@H](NC(=O)OCc1ccccc1)c1ccccc1, COC(=O)[C@@]1(Cc2ccc(OC)cc2)[C@H]2c3cc(C(=O)N(C)C)n(Cc4cccc5ccccc45)c3C[C@H]2CN1C(=O)c1ccccc1, COC(=O)[C@@]1(Cc2ccc(OC)cc2)[C@H]2c3cc(C(=O)N(C)C)n(Cc4cc(F)c(F)c(F)c4)c3C[C@H]2CN1C(=O)c1ccccc1, Cc1cc(CNC(=O)[C@H](C)[C@@H]2C[C@@]2(C)[C@@H](NC(=O)OCc2ccccc2)c2ccccc2)nn1C, COC(=O)[C@@]1(Cc2ccccc2)[C@H]2c3cc(C(=O)N4CCCC4)n(Cc4ccccc4)c3C[C@H]2CN1C(=O)c1ccccc1, CC(=O)OCC1C2CC[C@H]3C(OCc4ccc(F)cc4C(F)(F)F)OC[C@]4(C)[C@H]3C2=C(CN4C(=O)OC(C)(C)C)[C@H](C)C1COC(C)=O (stereo not given in full), COC(=O)[C@@]1(Cc2ccc(F)cc2)[C@H]2c3cc(C(=O)N(C)C)n(CCc4ccc(OC)c(Br)c4)c3C[C@H]2CN1C(=O)c1ccccc1, C[C@@H](C(=O)NCc1ccccc1)[C@H]1C[C@]1(C)[C@H](NC(=O)OCc1ccccc1)c1ccccc1, COC(=O)[C@@]1(Cc2ccc(OC)cc2)[C@H]2c3cc(C(=O)N4CCCC4)n(CCF)c3C[C@H]2CN1C(=O)c1ccccc1, CCc1c2c(nc3ccc(OC)cc13)OC(C)C2 (stereo not given), COC(=O)C1(CC(C)C)C=C2C(=C(C)C(=O)C2C)CN1 (stereo not given), Cc1ccc(CNC(=O)[C@H](C)[C@H]2C[C@]2(C)[C@H](NC(=O)OCc2ccccc2)c2ccccc2)c(F)c1F, COC(=O)[C@@]1(Cc2ccc(OC)cc2)[C@H]2c3cc(C(=O)N4CCCC4)n(C[C@H](O)CO)c3C[C@H]2CN1C(=O)c1ccccc1, CS(=O)(=O)c1ccc(CNC(=O)[C@@H]2C[C@H]2[C@@H](NP(=O)(c2ccccc2)c2ccccc2)c2ccccc2)cc1, COC(=O)[C@@]1(Cc2ccccc2)[C@H]2c3cc(C(=O)N(C)C)n(Cc4ccc(O)c(OC)c4)c3C[C@H]2CN1C(=O)c1ccccc1, COC(=O)[C@H]1C[C@@H]1[C@H](NC(C)=O)c1ccccc1, COC(=O)[C@@]1(Cc2ccc(OC)cc2)[C@H]2c3cc(C(=O)N(C)C)n(CCSCCO)c3C[C@H]2CN1C(=O)c1ccccc1, COC(=O)[C@@]1(Cc2ccc(OC)cc2)[C@H]2c3cc(C(=O)N4CCCC4)n(Cc4ccc(S(C)(=O)=O)cc4)c3C[C@H]2CN1C(=O)c1ccccc1, COC(=O)[C@@]1(Cc2ccc(OC)cc2)[C@H]2c3cc(C(=O)N(C)C)n(C)c3C[C@H]2CN1C(=O)c1ccccc1, COC(=O)[C@@]1(Cc2ccc(OC)cc2)[C@H]2c3cc(C(=O)N(C)C)n(Cc4c(CO)[nH]cc(C)c4=O)c3C[C@H]2CN1C(=O)c1ccccc1, COC(=O)Cn1c(C(=O)N(C)C)cc2c1C[C@H]1CN(C(=O)c3ccccc3)[C@@](Cc3ccc(F)cc3)(C(=O)OC)[C@@H]21, COC(=O)[C@@]1(Cc2ccccc2)[C@H]2c3cc(C(=O)N(C)C)n(Cc4cc(F)c(F)c(F)c4)c3C[C@H]2CN1C(=O)c1ccccc1, COC(=O)[C@H]1C[C@@H]1[C@H](N)c1ccccc1, COc1ccc(CNC(=O)[C@H]2C[C@@H]2[C@H](NP(=O)(c2ccccc2)c2ccccc2)c2ccccc2)cc1OC, COC(=O)[C@@]1(Cc2ccc(OC)cc2)[C@H]2c3cc(C(=O)N4CCCC4)n(CCc4ccc(O)c(O)c4)c3C[C@H]2CN1C(=O)c1ccccc1, CCc1c2c(nc3ccccc13)OC(C)C2 (stereo not given), COC(=O)[C@@]1(Cc2ccc(OC)cc2)[C@H]2c3cc(C(=O)N(C)C)n(CCc4ccc(OC)c(Br)c4)c3C[C@H]2CN1C(=O)c1ccccc1, C/C(=C\C1CCCCC1)C(NC(=O)c1cccnc1)c1ccc(-c2ccccc2)cc1 (stereo not given), C[C@@H](C(=O)N[C@@H](CO)Cc1ccccc1)[C@@H]1C[C@@]1(C)[C@@H](NC(=O)OCc1ccccc1)c1ccccc1, O=C(NCc1cccc2ccccc12)[C@H]1C[C@@H]1[C@H](NP(=O)(c1ccccc1)c1ccccc1)c1ccccc1, C[C@@H](C(=O)NCC1CC1)[C@@H]1C[C@@]1(C)[C@@H](NC(=O)OCc1ccccc1)c1ccccc1, COC(=O)[C@@]1(Cc2ccc(F)cc2)[C@H]2c3cc(C(=O)N(C)C)n(CCN4CCOCC4)c3C[C@H]2CN1C(=O)c1ccccc1, COC(=O)[C@@]1(Cc2ccc(F)cc2)[C@H]2c3cc(C(=O)N4CCCC4)n(CCSCCO)c3C[C@H]2CN1C(=O)c1ccccc1, COC(=O)[C@@]1(Cc2ccc(F)cc2)[C@H]2c3cc(C(=O)N4CCCC4)n(CCc4c[nH]c5cc(F)ccc45)c3C[C@H]2CN1C(=O)c1ccccc1, Cc1c2c(nc3ccccc13)OCC2, COC(=O)[C@@]1(Cc2ccc(OC)cc2)[C@H]2c3cc(C(=O)N(C)C)n(Cc4ccc(OC)c(OC)c4)c3C[C@H]2CN1C(=O)c1ccccc1, C[C@@H](C(=O)NCc1ccc(C(F)(F)F)nc1)[C@H]1C[C@]1(C)[C@H](NC(=O)OCc1ccccc1)c1ccccc1, COC(=O)[C@@]1(Cc2ccc(OC)cc2)[C@H]2c3cc(C(=O)N(C)C)n(Cc4nc5ccccc5[nH]4)c3C[C@H]2CN1C(=O)c1ccccc1, COC(=O)[C@@]1(Cc2ccc(OC)cc2)[C@H]2c3cc(C(=O)N(C)C)n(Cc4ccc(C(F)(F)F)nc4)c3C[C@H]2CN1C(=O)c1ccccc1, COC(=O)[C@@]1(Cc2ccc(OC)cc2)[C@H]2c3cc(C(=O)N(C)C)n(Cc4ccc(O)c(OC)c4)c3C[C@H]2CN1C(=O)c1ccccc1
